Anesthetic bind = candidate novel general anesthetic via apoferritin binding | P02791 | apoferritin/1-aminoanthracene competitive binding, fluorescence | Potency, µM (series often up to 77.5 µM), hits mostly inhibitors | actives 0.074% (n = 350,000); also: nearly all actives have a fitted effect of over 20% in size
Target sequence (P02791 2-175 limits assumed): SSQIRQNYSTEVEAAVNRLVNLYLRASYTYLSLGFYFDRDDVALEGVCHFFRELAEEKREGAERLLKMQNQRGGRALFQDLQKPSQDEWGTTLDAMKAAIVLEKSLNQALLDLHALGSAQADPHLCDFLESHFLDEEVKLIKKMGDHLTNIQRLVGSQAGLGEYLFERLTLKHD
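Read-out: endpoint 1-AMA fluorescence, excitation 380 nm and emission 535 nm, after compounds sit 10 min at room temperature with 10 uM horse-spleen apoferritin in 50% saturated 1-AMA/PBS. Values come from four-parameter Hill fits.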
IDH1 R132H inh = inhibitors of human mutant IDH1 R132H. IDH1-R132H enzyme, NADPH consumption, diaphorase/resazurin fluorescence. actives 0.093% (n = 390,000). Potency, µM (series often up to 76.6 µM), usual class: inhibitors. O75874; also: nearly all actives have a fitted effect of over 65% in size
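IDH1-R132H (0.5 ug/mL) preincubated 30 min with compound, then NADPH (0.016 mM) and alpha-KG (2 mM) added; 80 min at RT, pH 7.5. Remaining NADPH coupled via diaphorase/resazurin to fluorescence (540/590 nm); concentration-response curves normalized to no-enzyme control.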
Nrf2 ARE act = activators of Nrf2 (ARE) signaling; Potency, µM (top dose mostly 46.1 µM), usual class: activators; actives 0.31% (n = 410,000); AREc32 ARE-luciferase reporter (MCF7-derived line), luminescence, 24 h; AID 624171; also: nearly all actives have a fitted effect of over 65% in size
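Steps: seed AREc32_Fluc cells (1000/well, 5% FBS OPTI-MEM); incubate overnight at 37 deg C; add 23 nL compound; incubate 24 hr; add Steady-Glo; hold 30 min RT; read luminescence.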
Nrf2 block = blocks Nrf2 signaling | A549 ARE-Fluc reporter, luciferase luminescence, 18-24 h | Potency, µM (highest dose often 46 µM), actives largely listed as inhibitors | actives 2.1% (n = 360,000) | AID 504444; also: nearly all actives have a fitted effect of over 60% in size
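A549 ARE_Fluc cells, 5000/well, 5% FBS OPTI-MEM; compounds in dose-response, 18-24 h at 37 °C/5% CO2; CellTiter-Fluor viability read (Ex 405/Em 525), then BugLite luciferase luminescence = Nrf2 activity.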
Giardia kill = kills Giardia lamblia | AID 540267 | activity change, % at 7.66 µM, hits read low | Giardia lamblia trophozoite viability | actives 0.15% (n = 340,000); in the data active = activity change below about -80%; inconclusive = between about -30% and that limit;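 also: parasites exposed to compound for two days anaerobically before the ATP read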
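Giardia trophozoites, 100 cells per well, were exposed to compounds for 48 hrs at 37 deg C under anaerobic conditions; viability was then read as ATP content by bioluminescence after 15-30 min at room temperature.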
A549 viability = A549 cytotoxicity, counter-screen for Nrf2 inhibitors | Potency, µM (series often up to 46 µM), hits mostly inhibitors | A549 ARE-Fluc cells, CellTiter-Fluor viability, 18-24 h | actives 0.16% (n = 390,000)
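Cytotoxicity counterscreen: CellTiter-Fluor fluorescence was measured in A549 ARE_Fluc cells after 18-24 h of compound exposure in a concentration series. The subsequent BugLite luminescent read reports ARE-luciferase activity.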
Large screens that a line does not name were inactive. Shown are actives, neighbours in structure and some others; about 2.3% of the full set was active somewhere. Unless noted, calls follow the shape of the dose curve; as a rule, active = well fitted curve in the direction sought with a large enough effect; inconclusive = small, poorly fitted or top-dose-only effect, or another doubt; inactive = no such curve, though single readings can be large; an effect the other way counts as inactive or inconclusive.

CN(C)/C=N/C1=C(C#N)C(c2cccs2)c2ccc3ccccc3c2O1 (stereo unspecified)	Anesthetic bind inconclusive, Nrf2 ARE act 8.9µM, Nrf2 block inconclusive, A549 viability inconclusive
CC(=O)N1CCc2c(sc3c2c(=O)n(CCc2ccccc2)c(=O)n3CC(=O)Nc2ccc(C)c(F)c2)C1	Nrf2 block inconclusive (no result: Giardia kill)
CCOc1ccc(CCNC(=O)CN2C(=O)COc3ccc(S(=O)(=O)N(CC)CC)cc32)cc1	Nrf2 block 23µM (no result: Giardia kill)
NS(=O)(=O)c1ccc(CCNC(=O)c2ccc([N+](=O)[O-])s2)cc1	Nrf2 block 9.2µM, A549 viability inconclusive
O=C(c1ccc(F)cc1)C(CN1CCOCC1)c1ccccc1 (stereo unspecified)	Anesthetic bind inconclusive, Nrf2 ARE act inconclusive
O=C(NCCc1nc2ccccc2n1CCCOc1ccccc1Cl)C1CCCCC1	Nrf2 block inconclusive (no result: Anesthetic bind, IDH1 R132H inh, Nrf2 ARE act)
Cc1ccc(-c2cc(C(=O)N/N=C/C(Br)=C/c3ccccc3)n[nH]2)o1	Nrf2 ARE act 20µM, Nrf2 block inconclusive
C=C1C(=O)O[C@H]2C[C@H]1[C@@H](OC(C)=O)C/C(C)=C/CC/C(C)=C\CC[C@]2(C)O	Nrf2 block 15µM, A549 viability inconclusive (no result: Anesthetic bind)
O=[S+]([O-])(c1ccc2c(c1)OCCO2)N1CCN([S+](=O)([O-])c2ccc(F)cc2Cl)CC1	none (no result: Anesthetic bind, IDH1 R132H inh, Nrf2 ARE act, Giardia kill)
COc1ccc(-c2ccc3ncnc(NCC4CCCO4)c3c2)cc1OC (stereo unspecified)	Nrf2 block inconclusive (no result: Anesthetic bind, IDH1 R132H inh, Nrf2 ARE act, Giardia kill)
COCCNC(=O)c1cccc(Nc2nc(-c3ccccc3)c3cc(Cl)ccc3n2)c1	Nrf2 block 15µM, A549 viability inconclusive
O=S(=O)(c1ccc(-c2csc(=Nc3ccc(F)cc3)n2CCCCCCO)cc1)N1CCCC1	Nrf2 block 23µM, A549 viability inconclusive (no result: Giardia kill)
Cc1ccc(Cn2ncc(Cl)c(Cl)c2=O)cc1	Anesthetic bind inconclusive, Nrf2 ARE act inconclusive
Cc1ccccc1N(CC(=O)N/N=C/c1ccc(Cl)cc1)C(=O)c1ccccc1	Nrf2 block 21µM, A549 viability inconclusive
Cc1occc1C(=O)N/N=C/c1ccc(-c2ccccc2)cc1	Nrf2 block inconclusive
O=C(CSc1nc2c([nH]c3ccccc32)c(=O)n1-c1ccc(Cl)cc1)NCC1CCCO1 (stereo unspecified)	none (no result: Nrf2 block, Giardia kill)
CCCOc1ccc(C2C(C(=O)c3cc4ccccc4o3)=C(O)C(=O)N2c2cc(C)on2)cc1 (stereo unspecified)	Nrf2 block inconclusive, A549 viability 21µM
O=C(Cn1c(=O)ccc2cc(S(=O)(=O)N3CCCC3)ccc21)Nc1ccc(Cl)cc1	none (no result: Nrf2 block, Giardia kill)
Cc1ccc(S(=O)(=O)N2CCN(c3c([N+](=O)[O-])cc(C(F)(F)F)cc3[N+](=O)[O-])CC2)cc1	A549 viability inconclusive
CC1CCN(C(=O)C2CCCN(S(=O)(=O)c3cccc4nsnc34)C2)CC1 (stereo unspecified)	none
O=C(CC1C(=O)NCCN1Cc1ccc(F)cc1)NC1CCCCCCC1 (stereo unspecified)	Anesthetic bind 16µM
CC(C)(C)OC(=O)NCC(=O)NNC(=O)c1nc2ccccc2[nH]1	none (no result: Anesthetic bind, IDH1 R132H inh, Nrf2 ARE act, Giardia kill)
Cc1ccccc1NC(=O)c1c2c(nc3ccccc13)C(=O)N(C1CCCCC1)C2	none (no result: Giardia kill)
Cc1ccc(C(=O)NCCSc2ccc(Cl)cc2)cc1S(=O)(=O)Nc1ccccc1	Nrf2 block 15µM, A549 viability inconclusive
CCCCOC(=O)c1cccc(NC(=O)/C=C/c2ccccc2Cl)c1	Nrf2 block 21µM (no result: Giardia kill)
Nc1ccc(S(=O)(=O)N2CCN(S(=O)(=O)c3ccc4c(c3)OCCO4)CC2)cc1	none (no result: Anesthetic bind, IDH1 R132H inh, Nrf2 ARE act, Giardia kill)
CCc1nnc(SCC(=O)N(CC)c2ccccc2)c2cc3oc(C)cc3n12	Nrf2 ARE act 5.6µM (no result: Giardia kill)
O=C(Cn1ncc(Cl)c(Cl)c1=O)N1CCOCC1	Nrf2 ARE act 11.2µM, A549 viability inconclusive
COC(=O)c1c(C)oc2ccc(N(C(C)=O)S(=O)(=O)c3ccccc3)cc12	Nrf2 block inconclusive, A549 viability inconclusive
Cc1ccc(SCCNC(=O)c2ccc(C)c(S(=O)(=O)Nc3cccc(C)c3)c2)cc1	Nrf2 block inconclusive, A549 viability inconclusive
Cc1cc(S(=O)(=O)Nc2cc3c(cc2NCc2ccccc2)n(C)c(=O)n3C)ccc1F	Nrf2 ARE act 13µM, Nrf2 block inconclusive (no result: Giardia kill)

Screening data: PubChem, National Center for Advancing Translational Sciences (NCATS)
